Only some compounds are listed: those with a hit (about 18% of all), similar ones and a draw of the others.
LDHA block = qHTS assay for inhibitors of human lactate dehydrogenase. AID 1347041, 2019. activity change, % (values are at about 110 or 230 µM). purified LDHA, NADH/diaphorase-resazurin fluorescence; hits give low values. L-lactate dehydrogenase A chain (Homo sapiens), P00338. actives 0.15% (n = 480,000); in the data active = activity change below about -30%; inconclusive = mostly about -25% to -30%
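Enzyme activity of human lactate dehydrogenase 5 (2 nM; 0.06 mM NADH, 0.2 mM pyruvate, 5 min, RT) is measured via a resazurin/diaphorase fluorescence readout of residual NADH.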
Gal4-VP16 FLuc = VP16 counterscreen qHTS for inhibitors of ROR gamma transcriptional activity. Drosophila S2 Gal4-VP16 UAS-luciferase, luminescence, 20 h. Potency, µM (top dose mostly 53.6 µM), hits mostly inhibitors. actives 3.5% (n = 310,000). AID 2546, 2010;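 also: Gal4-VP16 expression switched on by copper sulfate through the metallothionein promoter; nearly all actives have a fitted effect of over 50% in size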
DT40 TDP1 CPT = qHTS for Inhibitors of human tyrosyl-DNA phosphodiesterase 1 (TDP1): qHTS in cells in presence of CPT | chicken DT40 Tdp1-/-;hTDP1 cells + 20 nM CPT, ATP luminescence, 48 h | Potency, µM (doses to about 46.2 µM), most hits filed as inhibitors | actives 12% (n = 420,000) | AID 686979, 2013; also: nearly all actives have a fitted effect of over 55% in size
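Chicken DT40 Tdp1-/- cells stably complemented with human TDP1 were seeded at 400 cells/well in medium containing 20 nM camptothecin, exposed to pin-transferred compounds, and grown at 37 °C for at least 48 hr. Viability was read as ATP luminescence.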
RORgamma inh = qHTS for inhibitors of ROR gamma transcriptional activity. actives 5.4% (n = 310,000). Drosophila S2 Gal4-RORgamma UAS-luciferase reporter, 20 h. Potency, µM (highest dose often 53.6 µM), actives largely listed as inhibitors. Nuclear receptor ROR-gamma (Mus musculus), P51450. AID 2551, 2010; also: nearly all actives have a fitted effect of over 60% in size
Target sequence (P51450 whole entry, looked up, the tested form may be a part): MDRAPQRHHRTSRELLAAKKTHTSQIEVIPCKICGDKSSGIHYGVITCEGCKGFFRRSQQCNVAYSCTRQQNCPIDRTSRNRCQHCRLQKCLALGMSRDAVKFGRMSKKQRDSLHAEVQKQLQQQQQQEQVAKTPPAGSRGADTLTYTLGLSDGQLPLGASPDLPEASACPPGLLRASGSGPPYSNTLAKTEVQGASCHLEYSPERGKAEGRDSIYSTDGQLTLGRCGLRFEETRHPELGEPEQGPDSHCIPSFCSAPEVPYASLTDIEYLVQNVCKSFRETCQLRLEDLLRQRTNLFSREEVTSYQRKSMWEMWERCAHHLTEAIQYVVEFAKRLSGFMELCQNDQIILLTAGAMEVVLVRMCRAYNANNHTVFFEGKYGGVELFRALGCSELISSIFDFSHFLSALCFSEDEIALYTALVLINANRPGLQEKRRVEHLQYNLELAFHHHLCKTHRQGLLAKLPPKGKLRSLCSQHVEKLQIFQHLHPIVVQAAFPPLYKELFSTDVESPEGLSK
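Stably transfected Drosophila Schneider cells are the test system, with ROR gamma fused to Gal4 and luciferase under UAS control; luminescence is read after 20 hr of 700 uM copper sulfate induction at ambient temperature.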
DT40 TDP1 no CPT = qHTS for Inhibitors of human tyrosyl-DNA phosphodiesterase 1 (TDP1): qHTS in cells in absence of CPT. DT40 Tdp1-/- hTDP1 cells, no CPT, ATP luminescence, 48 h. AID 686978, 2013. actives 15% (n = 420,000). Potency, µM (series often up to 46.2 µM), most hits filed as inhibitors; also: nearly all actives have a fitted effect of over 55% in size
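Seeded 400 DT40-hTDP1 cells/well (vehicle DMSO, no 20 nM CPT); pinned compounds; ≥48 hr at 37 °C; CellTiter-Glo luminescence as viability measure.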
IL1B secr inh = qHTS for Inhibitors of Inflammasome Signaling: IL-1-beta AlphaLISA Primary Screen; actives 4.7% (n = 360,000); THP-1 LPS/ATP IL-1B secretion, AlphaLISA, 16 h; hits give low values; activity change, % at 57.5 µM; in the data active = activity change below about -50%; inconclusive = mostly about -30% to -49%
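THP-1 cells pretreated 1 hr with compounds (up to 57.5 uM final), then stimulated with LPS (250 ng/mL final) plus ATP (1.25 mM final); secreted IL-1B measured by AlphaLISA after 16 hr, decreased signal indicating inhibition.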
Each line names hits and unclear results; the compound was inactive in the other large screens. Unless noted, calls follow the shape of the dose curve; as a rule, active = well fitted curve in the direction sought with a large enough effect; inconclusive = small, poorly fitted or top-dose-only effect, or another doubt; inactive = no such curve, though single readings can be large; an effect the other way counts as inactive or inconclusive.

CN1C2CCC1CC(NS(=O)(=O)c1cccc(C(F)(F)F)c1)C2 (stereo unspecified)	IL1B secr inh -76
Cc1ccc(C2=CC(c3ccc(F)cc3)n3nnnc3N2)cc1 (stereo unspecified)	none (no result: Gal4-VP16 FLuc, DT40 TDP1 CPT, RORgamma inh, DT40 TDP1 no CPT, IL1B secr inh)
Cn1c2ccccc2c(=O)c2ccc(C#CC3(N)CCCCC3)cc21	DT40 TDP1 no CPT 13µM, IL1B secr inh -86
O=C(Nc1cccc(Cl)c1N1CCCC1)c1ccc([N+](=O)[O-])o1	IL1B secr inh -83.7
O=[N+]([O-])c1c(NCCCO)cc(SCc2ccco2)c2nonc12	Gal4-VP16 FLuc inconclusive, DT40 TDP1 CPT 15µM, RORgamma inh inconclusive, DT40 TDP1 no CPT 21µM, IL1B secr inh -97
O=C(Nc1cccnc1)c1ccc(-c2ccccc2)cc1	DT40 TDP1 no CPT inconclusive
COc1ccc(C2C(=O)c3ccccc3C2=O)cc1	none
CCN(C(=O)CSc1nc2ccccc2c(=O)n1Cc1ccc(C)cc1)C1CCS(=O)(=O)C1 (stereo unspecified)	DT40 TDP1 CPT inconclusive, DT40 TDP1 no CPT inconclusive (no result: Gal4-VP16 FLuc, RORgamma inh)
CCOc1ccc(NC(=O)CN2C(=O)NC(C)(c3ccc(OC(F)F)cc3)C2=O)cc1 (stereo unspecified)	DT40 TDP1 CPT 18.4µM, DT40 TDP1 no CPT 23.1µM, IL1B secr inh -67.1
Cc1cccc(Cc2c(C)nc(Nc3nc(C)c4cc(C)ccc4n3)[nH]c2=O)c1	none (no result: Gal4-VP16 FLuc, DT40 TDP1 CPT, RORgamma inh, DT40 TDP1 no CPT, IL1B secr inh)
CC1=NN(c2nc(-c3ccc(C)cc3)cs2)C(=O)C1N=Nc1ccc(C(N)=O)cc1 (stereo unspecified)	DT40 TDP1 CPT 4.6µM, DT40 TDP1 no CPT 5.2µM
CCc1ccc(-c2csc(Nc3ccc(O)c(C(=O)O)c3)n2)cc1	none (no result: Gal4-VP16 FLuc, DT40 TDP1 CPT, RORgamma inh, DT40 TDP1 no CPT, IL1B secr inh)
COC(=O)c1ccc(Oc2nc3c(c(=O)n(C)c(=O)n3C)n2CCC(C)C)cc1	DT40 TDP1 CPT inconclusive, DT40 TDP1 no CPT 23.1µM
CCc1nc2ccc(C(=O)N(C)CCCN(C)C)cn2c1N(C)Cc1cc2ccccc2s1	DT40 TDP1 CPT inconclusive, DT40 TDP1 no CPT 21µM (no result: Gal4-VP16 FLuc, RORgamma inh)
CCN(CC1COc2ccccc2O1)C(=O)c1ccc(Cl)c(S(=O)(=O)N2CC(C)OC(C)C2)c1 (stereo unspecified)	DT40 TDP1 CPT 7.3µM, DT40 TDP1 no CPT 4.6µM (no result: Gal4-VP16 FLuc, RORgamma inh)
O=S(=O)(c1ccc(Cl)cc1)N1CCCC1c1nc(-c2cccc(Cl)c2)no1 (stereo unspecified)	DT40 TDP1 CPT 23.1µM, DT40 TDP1 no CPT inconclusive
CN(Cc1ccccc1NC(=O)Cc1ccc(C(F)(F)F)cc1)C1CCCCC1	none (no result: Gal4-VP16 FLuc, DT40 TDP1 CPT, RORgamma inh, DT40 TDP1 no CPT, IL1B secr inh)
COc1ccc(NC(=O)Nc2ccc3c(c2)C(=O)N([C@H](C)CO)C[C@@H](C)[C@@H](CN(C)C(=O)C2CCCCC2)OCCCC[C@H](C)O3)cc1	DT40 TDP1 CPT inconclusive, DT40 TDP1 no CPT 23.1µM (no result: Gal4-VP16 FLuc, RORgamma inh)
CC(=O)c1ccc(N2CCN(C(=O)c3ccc(S(=O)(=O)NCc4ccco4)cc3)CC2)cc1	DT40 TDP1 CPT 21µM, DT40 TDP1 no CPT 16µM (no result: Gal4-VP16 FLuc, RORgamma inh)
CC(=O)Oc1ccc2c(=O)c(Oc3ccc(F)cc3)c(C(F)(F)F)oc2c1	none (no result: Gal4-VP16 FLuc, DT40 TDP1 CPT, RORgamma inh, DT40 TDP1 no CPT, IL1B secr inh)
COC(=O)C(C(=O)OC)C(CC(C(C(=O)OC)C(=O)OC)C(C(=O)OC)C(=O)OC)c1cc(OC)ccc1Br (stereo unspecified)	none (no result: Gal4-VP16 FLuc, DT40 TDP1 CPT, RORgamma inh, DT40 TDP1 no CPT, IL1B secr inh)
S=C(NCc1ccc(Cl)cc1)Nc1cccc(Cl)c1	none (no result: Gal4-VP16 FLuc, DT40 TDP1 CPT, RORgamma inh, DT40 TDP1 no CPT, IL1B secr inh)
COc1ccc2nc3oc(C(=O)NCCCOC(C)C)cc3cc2c1	IL1B secr inh inconclusive
COc1c(CNCc2nnc3n2CCCCC3)c(C(C)C)nn1C	none (no result: Gal4-VP16 FLuc, DT40 TDP1 CPT, RORgamma inh, DT40 TDP1 no CPT, IL1B secr inh)

Screening results deposited in PubChem BioAssay by National Center for Advancing Translational Sciences (NCATS).
